Experimental data: PubChem BioAssay (NCATS)
Unmarked numbers belong to inactive results. Inconclusive results are not listed. Activity calls are given as the source filed them. Calls come from the whole dose curve; as a rule, active = well fitted curve in the direction sought with a large enough effect; inconclusive = small, poorly fitted or top-dose-only effect, or another doubt; inactive = no such curve, though single readings can be large; an effect the other way counts as inactive or inconclusive.

molecular target: Cytochrome P450 2D6 (Homo sapiens) (UniProt P10635); experiment: qHTS Assay for Inhibitors and Substrates of Cytochrome P450 2D6 (AID 891); settings: recombinant CYP2D6, luciferin-ME EGE luminescence; note: potency is the fitted concentration of half-maximal effect; nearly all actives have a fitted effect of over 60% in size
Sequence (P10635 whole entry, looked up): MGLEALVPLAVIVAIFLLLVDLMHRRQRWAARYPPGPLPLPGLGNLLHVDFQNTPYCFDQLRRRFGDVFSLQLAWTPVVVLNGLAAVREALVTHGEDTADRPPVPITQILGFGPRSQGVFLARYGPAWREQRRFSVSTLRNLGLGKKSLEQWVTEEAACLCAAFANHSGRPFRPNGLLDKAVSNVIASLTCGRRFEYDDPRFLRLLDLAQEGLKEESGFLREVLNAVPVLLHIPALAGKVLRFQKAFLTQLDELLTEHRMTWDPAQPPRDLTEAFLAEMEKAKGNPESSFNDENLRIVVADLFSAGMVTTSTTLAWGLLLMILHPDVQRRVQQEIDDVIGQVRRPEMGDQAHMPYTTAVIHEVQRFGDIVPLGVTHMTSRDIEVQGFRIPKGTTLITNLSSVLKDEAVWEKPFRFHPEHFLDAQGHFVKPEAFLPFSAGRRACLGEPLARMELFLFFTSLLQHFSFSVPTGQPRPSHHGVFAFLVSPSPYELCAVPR
In short: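 Human CYP2D6 (5 nM) with 30 uM Luciferin-ME EGE (at Km) in 100 mM KPO4, compound preincubated 10 min, then NADPH regeneration system for 60 min at room temperature. Luciferin read by luminescence; normalized to 1.43 uM quinidine.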

Compound | Potency
CN(C)CCN(Cc1ccc(Cl)cc1)c1ccccn1 | 20 nM (active)
CN1CCN2c3ncccc3Cc3ccccc3C2C1 (configuration not stated) | 501 nM (active)
CN(C)c1ccccc1CN1CCCN(Cc2ccccc2N(C)C)C1c1ccncc1 | 1260 nM (active)

system: not listed separately; experiment: Confirmation and Secondary Assay for Modulators of Hemoglobin Beta Chain Splicing at IVS2 654 locus (AID 910); settings: HeLa EGFP-654 splicing reporter, GFP fluorescence, 48 h; series mostly up to 46.1 µM; activation (splicing correction): at the top concentration;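 note: HeLa cells stably carrying EGFP split by mutant beta-globin IVS2-654 intron; per-well total GFP intensity by laser scanning cytometry after 2-day treatment; % of control where 0% means no effect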
In short: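 Readout: per-well total peak green fluorescence (488 nm ex, 500–520 nm em) from objects 5–250 µm, reflecting correct splicing of an EGFP-654 reporter. Compounds were applied for 2 days at 37 °C to overnight-plated HeLa EGFP-654 cells; controls were DMSO and 500 nM IVS2-654 PNA.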

Compound | activation (splicing correction)
CCC(c1ccc(O)cc1)C(CC)c1ccc(O)cc1 (configuration not stated) | -2.65%
OC(c1cc(C(F)(F)F)nc2c(C(F)(F)F)cccc12)C1CCCCN1 (configuration not stated) | 4.51%
NCC1CCC(C(=O)O)CC1 (configuration not stated) | 0.784%
O=C1C(CCC(O)c2ccc(F)cc2)C(c2ccc(O)cc2)N1c1ccc(F)cc1 (configuration not stated) | 0.354%
CC(NCCc1ccc(O)cc1)C(O)c1ccc(O)cc1 (configuration not stated) | 1.77%
CS(=O)(=O)c1ccc(C2=C(c3ccccc3)C(=O)OC2)cc1 | 8.44%
CC1(C)OC2CC3C4CC(F)C5=CC(=O)C=CC5(C)C4C(O)CC3(C)[C@]2(C(=O)CO)O1 (some centres not stated) | 0.518%
COc1ccc2ccc(=O)oc2c1CC=C(C)C | 1.12% [at 38.3 µM]
COc1ccnc(CS(=O)c2nc3ccc(OC(F)F)cc3[nH]2)c1OC (configuration not stated) | 0.656%
